Measurements published in PubChem BioAssay (NCATS).
Where “and” joins values, the source holds several entries; their conditions need not be identical. Identical values can stand only once. Results filed as inconclusive are left out. Calls of active or inactive are those of the source. Calls come from the whole dose curve; as a rule, active = well fitted curve in the direction sought with a large enough effect; inconclusive = small, poorly fitted or top-dose-only effect, or another doubt; inactive = no such curve, though single readings can be large; an effect the other way counts as inactive or inconclusive.

Key:
[1] = target: Cytochrome P450 3A7 (Homo sapiens) (UniProt P24462); test: Cytochrome P450 family 3 subfamily A member 7 (CYP3A7) small molecule antagonists: luciferase biochemical qHTS assay (AID 1963596); note: nearly all actives have a fitted effect of over 40% in size
Sequence of Cytochrome P450 3A7 (Homo sapiens) (P24462 whole entry, looked up): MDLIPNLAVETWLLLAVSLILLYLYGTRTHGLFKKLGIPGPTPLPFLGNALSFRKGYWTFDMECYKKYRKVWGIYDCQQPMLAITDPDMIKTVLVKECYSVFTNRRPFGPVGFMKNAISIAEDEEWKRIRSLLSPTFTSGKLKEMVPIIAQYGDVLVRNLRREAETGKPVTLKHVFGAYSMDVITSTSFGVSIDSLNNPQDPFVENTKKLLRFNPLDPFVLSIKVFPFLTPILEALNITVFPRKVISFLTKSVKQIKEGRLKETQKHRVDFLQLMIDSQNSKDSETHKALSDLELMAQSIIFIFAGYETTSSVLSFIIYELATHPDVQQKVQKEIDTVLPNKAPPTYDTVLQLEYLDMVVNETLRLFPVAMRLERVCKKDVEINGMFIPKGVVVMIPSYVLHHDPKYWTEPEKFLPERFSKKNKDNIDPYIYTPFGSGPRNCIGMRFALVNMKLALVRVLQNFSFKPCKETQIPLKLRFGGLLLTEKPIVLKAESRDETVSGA
Outline: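 Enzyme-substrate mix + cpd (DMSO), 10 min RT; + NADPH regen system, 1 h RT; + luciferin detection reagent, 20 min RT; luminescence read. Proluciferin substrate, P450-Glo format, 1536-well qHTS.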

[2] = Viability qHTS for spleen associated tyrosine kinase inhibitor (SYKi) drug resistant MV4-11 cells (AID 1963824); note: nearly all actives have a fitted effect of over 35% in size
Outline: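 CellTiter-Glo luminescence, read 10 min after reagent addition, reports viability after a 72 hr compound exposure. Cells are an MV4-11 line made resistant to SYK inhibition, seeded at 500 per well onto compound-containing plates.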

[3] = Quantitative highthroughput screen to assess conditional lethalithy of NOMO1 cells grown in RPMI1640 with dialyzed fetal bovine serum (RPMI+ds) (AID 1963877); note: nearly all actives have a fitted effect of over 30% in size
Outline: (§1)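 Each medium arm—HPLM with 10% dialyzed FBS, or RPMI1640 with 5 mM glucose and 10% untreated or dialyzed FBS—was screened against an 11-point, 3-fold compound titration for 48 h at 37 °C, with CellTiter-Glo luminescence as endpoint.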

[4] = Quantitative highthroughput screen to assess conditional lethalithy of NOMO1 cells grown in Human Plasma-Like Medium with dialyzed fetal bovine serum (HPLM+ds) (AID 1963878); note: nearly all actives have a fitted effect of over 35% in size
Outline: as §1

[5] = Quantitative highthroughput screen to assess conditional lethalithy of SEM cells grown in Human Plasma-Like Medium with dialyzed fetal bovine serum (HPLM+ds) (AID 1963882); note: nearly all actives have a fitted effect of over 35% in size
Outline: as §1

[6] = Quantitative highthroughput screen to assess conditional lethalithy of SEM cells grown in RPMI1640 with unreated serum (RPMI+s) (AID 1963883); note: nearly all actives have a fitted effect of over 35% in size
Outline: as §1

[7] = Quantitative highthroughput screen to assess conditional lethalithy of SEM cells grown in RPMI1640 with dialyzed fetal bovine serum (RPMI+ds) (AID 1963884); note: nearly all actives have a fitted effect of over 35% in size
Outline: as §1

[8] = Cellular viability qHTS for adrenocortical cancer (ACC) cell line SW-13 (AID 1963989); details: SW-13 ACC cells viability, CellTiter-Glo, 48 h; activity (max response): hits give low values; note: nearly all actives have a fitted effect of over 65% in size
Outline: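 Viability was read as CellTiter-Glo luminescence after 48 h compound treatment (up to 46 uM final) of SW-13 cells grown serum-free; titration curves were fit with a four-parameter logistic model to give IC50 and efficacy.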

[9] = Cellular viability qHTS for adrenocortical cancer (ACC) cell line NCI-H295R (AID 1963990); note: nearly all actives have a fitted effect of over 60% in size
Outline: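 CellTiter-Glo ATP luminescence, read 48 h after compound addition, measured viability of NCI-H295R adrenocortical cells grown serum-free with ITS. Final concentrations spanned up to 46 uM. Data normalized to DMSO and doxorubicin, fitted for IC50 and maximal response.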

[10] = Quantitative highthroughput screen to assess conditional lethalithy of NOMO1 cells grown in RPMI1640 with untreated serum (RPMI+s) (AID 1963876); note: nearly all actives have a fitted effect of over 35% in size
Outline: as §1

Measured: Potency
Potency is the fitted concentration of half-maximal effect.

COc1cc(N2CCOCC2)ccc1NC(=O)c1csc(-c2cccnc2)n1
active: [2] 259 nM
inactive: [1]

COc1cc2c(Oc3ccc(-c4cnc(Nc5ccc(F)cc5)n(C)c4=O)cc3F)ccnc2cc1OCCCN1CCOCC1
active: [2] 58 nM and 29.5 nM | [3] 23500 nM | [4] 20900 nM | [5] 166 nM | [6] 1050 nM | [7] 83.3 nM | [8] 15800 nM | [9] 3980 nM
inactive: [1]

CC1(C)CC(=O)c2c(C(F)(F)F)nn(-c3ccc(C(N)=O)c(NC4CCC(OC(=O)CN)CC4)c3)c2C1 (stereo unspecified)
active: [1] 15100 nM | [2] 51.7 nM and 37.2 nM | [10] 372 nM | [3] 296 nM | [4] 332 nM | [5] 264 nM | [6] 264 nM | [7] 296 nM | [8] 282 nM | [9] 501 nM
